Data as given in PubChem BioAssay (EPA / NIEHS).
Where “and” joins values, the source holds several entries; their conditions need not be identical. Identical values can stand only once. Records with an inconclusive call do not appear. Calls of active or inactive are those of the source. How the source made its calls: active means hit-call score of the fitted dose curve at least 0.9, where 1 is the maximum; inconclusive means response in the unintended direction; inactive means score below 0.9.

experiment: ATG_XTT_Cytotoxicity: Cytotoxicity Assessment in the Attagene TRANS-FACTORIAL HepG2 Assay (AID 2283584);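 on AC50: cells exposed to compound for 24 h before reading; active means loss of viability signal versus DMSO baseline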
Outline: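 Cells: human HepG2, transiently transfected with MRTU reporter constructs. Exposure 24 h. Readout: XTT, cell number. Baseline/neg ctrl DMSO; loss-of-signal scored.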

Structure (SMILES)	outcome	AC50
Cc1ccccc1OP(=O)(Oc1ccccc1)Oc1ccccc1	inactive	
Cc1ccc(CCl)cc1	inactive	
Fc1cccc(Cl)c1CCl	inactive	
C=CCOC(N)=O	inactive	
Oc1c(Br)cc(Br)cc1Br	inactive	
N#Cc1ccccc1N	inactive	
CN(CCCC(O)c1cccnc1)N=O (stereo unspecified)	inactive	
O=c1nc(O)n(Cl)c(=O)n1Cl	inactive	
Cc1ccc(OP(=O)(Oc2ccc(C)cc2C)Oc2ccc(C)cc2C)c(C)c1	inactive	
CN(N=O)c1ccc([N+](=O)[O-])cc1	inactive	
O=C1C=CC(=O)c2ccccc21		49.2 µM (active)
C1CN2CCN1CC2	inactive	
NC(=O)c1ccc(N)nc1	inactive	
C=C(C)C(=O)OCCCCOC(=O)C(=C)C	inactive	
COc1nn(C(=O)NS(=O)(=O)c2ccccc2OC(F)(F)F)c(=O)n1C	inactive	
NC(=O)CCl	inactive	
Cc1ccc2nc3sc(=O)sc3nc2c1	inactive	
O=C/C(Cl)=C(/Cl)C(=O)O	inactive	

Structure (SMILES)	outcome	AC50
CCCCC(CC)COC(=O)Cl (stereo unspecified)	inactive	
C1CCC(C2CCCCC2)CC1	inactive	
O=C(O)COc1cc(Cl)c(Cl)cc1Cl	inactive	
OC(Cc1ccccc1Cl)(Cn1cncn1)C1(Cl)CC1 (stereo unspecified)	inactive	
Cc1cccc(OP(=O)(Oc2cccc(C)c2)Oc2cccc(C)c2)c1	inactive	
CN(C1CCCCC1)C1CCCCC1	inactive	
Brc1c(Br)c(Br)c(Oc2c(Br)c(Br)c(Br)c(Br)c2Br)c(Br)c1Br	inactive	
N#Cc1ccccc1Cl	inactive	
C[C@]12CC[C@@H](O)C[C@@H]1CC[C@@H]1[C@@H]2CC[C@]2(C)C(=O)CC[C@@H]12	inactive	
COCC(=O)N(c1c(C)cccc1C)[C@H](C)C(=O)OC	inactive	
CCOP(=O)(OCC)SCCSCC	inactive	
C[C@@H]1O[C@@H](O[C@H]2C[C@@H](O)[C@]3(CO)[C@H]4[C@H](O)C[C@]5(C)[C@@H](C6=CC(=O)OC6)CC[C@]5(O)[C@@H]4CC[C@]3(O)C2)[C@H](O)[C@H](O)[C@H]1O	inactive	
Oc1cccc(-c2ccccc2)c1	inactive	
CC[N+](CC)(CC)CC	inactive	
CCOCn1c(-c2ccc(Cl)cc2)c(C#N)c(Br)c1C(F)(F)F	inactive	
CCCCCCCCCCCCOS(=O)(=O)O	inactive	
CCCSP(=S)(OCC)Oc1ccc(Cl)cc1Cl (stereo unspecified)	inactive	
[Cl][Sn]([c]1ccccc1)([c]1ccccc1)[c]1ccccc1		1.73 µM (active) and 986 nM (active)
